Screening data from PubChem BioAssay.
D2 PAM-1 = human D2 receptor positive allosteric modulation; potentiation, % (test concentration not listed); P14416; DiscoveRx D2 beta-arrestin cells, luminescence, 90 min; 100% = 57 uM dopamine signal; hit rate 0.23% among 360,000; in the data active means potentiation above about 50%; inconclusive means mostly about 30% to 49%
Target sequence (P14416 whole entry, looked up): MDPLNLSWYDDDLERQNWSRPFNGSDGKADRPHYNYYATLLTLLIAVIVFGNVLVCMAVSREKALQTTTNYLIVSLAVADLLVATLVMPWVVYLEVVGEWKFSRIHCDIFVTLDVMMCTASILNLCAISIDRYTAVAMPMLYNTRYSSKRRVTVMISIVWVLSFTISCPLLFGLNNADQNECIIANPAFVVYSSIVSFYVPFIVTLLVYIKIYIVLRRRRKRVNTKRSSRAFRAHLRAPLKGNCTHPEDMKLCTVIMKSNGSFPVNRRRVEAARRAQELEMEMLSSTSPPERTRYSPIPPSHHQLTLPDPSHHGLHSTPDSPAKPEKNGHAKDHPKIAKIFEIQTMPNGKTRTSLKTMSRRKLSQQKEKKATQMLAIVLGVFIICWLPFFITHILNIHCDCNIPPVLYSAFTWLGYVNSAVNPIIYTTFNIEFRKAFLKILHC
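D2 cells co-treated with compound plus 50 nM dopamine (EC20) for 90 min at 37 deg C to detect potentiation. Beta-arrestin recruitment was read as enzyme-fragment luminescence after 1 h at ambient temperature. Full response was set by 57 uM dopamine.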
D2 PAM-2 = positively modulates the human D2 dopamine receptor allosterically; P14416; HEK293 T-REx D2, calcium flux, EC20 dopamine potentiation; potentiation, % at 10 µM; hit rate 0.34% among 340,000;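 active means potentiation over 3 SD above the plate norm, cut at about 30% in these data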; further: 0% is about no effect
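Cells plated with tetracycline inducer and held overnight at 30 C; calcium dye loaded 30–90 min at room temperature; baseline taken, compound added and read 180 s; EC20 dopamine then added and read 180 s.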
D2 antagonist = D2 dopamine receptor (human) antagonism; inhibition, % at 10 µM; HEK293 TREx D2 cells, calcium flux, dopamine EC80; AID 485344; hit rate 2% among 340,000; in the data active means inhibition above about 30%; inactive means below that, where a call was filed; further: 0% is about no effect
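Inhibition of EC80 dopamine-driven calcium flux, recorded kinetically, defines activity here; cells are a tetracycline-induced HEK293 T-REx line expressing force-coupled D2.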
D2 ag-1 = agonists of human D2 dopamine receptor (beta-arrestin) | activation, % (test concentration not listed) | P14416 | AID 624465 | hit rate 0.084% among 360,000 | DiscoveRx PathHunter D2 beta-arrestin, luminescence, 90 min; 100% = 57 uM dopamine signal; in the data active means activation above about 40%; inconclusive means between about 15% and that limit
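DiscoveRx PathHunter D2 beta-arrestin cells (2,100/well) attached overnight, then compound-stimulated 90 min at 37 C in HBSS/10 mM HEPES/0.1% Tween-20 buffer; beta-galactosidase complementation read by luminescence after 1 h at ambient temperature. Dopamine 57 uM final (EC100) as control.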
D2 ag-2 = agonists of human D2 dopamine receptor. P14416. HEK293 T-REx D2 cells, calcium flux agonist mode. activation, % at 2 µM. hit rate 0.53% among 340,000;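 active means activation over 3 SD above normal in the single-dose calcium agonist read, cut at about 30% in these data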; further: 0% is about no effect
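Agonism scored from kinetic calcium signal (1 read/sec, 180 s) following compound pin transfer, after a 10 s baseline. Cells: HEK293 Trex line expressing inducible D2 receptor coupled to calcium, dye-loaded after overnight culture at 30 C.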
* marks the source's active call; other numbers are inactive results; ? = inconclusive; . = no result given. Most compounds without a hit are left out; they make up all but 2.4% or so of the library.

SMILES | D2 PAM-1 | D2 PAM-2 | D2 antagonist | D2 ag-1 | D2 ag-2
CCN1C(=O)CC(Sc2ccccc2C(=O)O)C1=O (stereo unspecified) | 4 | 1 | -4 | 15 | -1
COc1ccc(N2CCN(C(=O)C34CCC(C)(C(=O)C3)C4(C)C)CC2)cc1 (stereo unspecified) | -5 | 4 | 37* | -1 | 0
Cc1ccc2nc(SCC(=O)N3c4ccccc4CC3C)c(C)cc2c1 (stereo unspecified) | -26 | 32* | 3 | -4 | 1
Cc1cccc(OCc2nnc(SCC(=O)N3CCCC3)o2)c1 | -3 | 6 | 11 | 10 | -1
O=c1[nH]cnc2c1ncn2[C@@H]1C[C@@H](O)[C@H](CO)O1 | 0 | 10 | 38* | -6 | 1
CCOc1ccc(CNc2ccc(N3CCCC3)cc2)cc1 | 3 | 2 | -28 | 2 | 0
COc1ccc(NC(=O)C[C@H]2C(=O)N(c3ccccc3)C[C@@H]2C)cc1 | 3 | . | . | -8 | .
c1cc(CNc2ccc3c(c2)OCCO3)ccn1 | 15 | 31* | -7 | 0 | 2
CC1=CC(C)(C)Nc2ccc(OC(=O)CN3C(=O)c4ccccc4C3=O)cc21 | 113* | 5 | 1 | 15 | -2
CCOc1cc(C=NN2CCCCCC2)ccc1O | 51* | . | . | 3 | .
CCN1/C(=C/C=C/c2oc3ccc4ccccc4c3[n+]2CC)Oc2ccc3ccccc3c21 | 0 | -4 | 7 | 3 | 45*
CC(=O)NC(=S)Nc1ccccc1C(=O)Nc1ccccc1 | -19 | 6 | 47* | -5 | 2
Cc1ccccc1NC(=O)c1ccc([N+](=O)[O-])o1 | 10 | 11 | -12 | ? | -1
COc1ccc(C(=O)c2sc3nc(C)cc(-c4cccs4)c3c2N)cc1 | -4 | 8 | 12 | 2 | -1
O=C(c1ccco1)N1CCN(C(=S)NC2CC3CCC2C3)CC1 (stereo unspecified) | 0 | -10 | 11 | -1 | 1
O=C(Nc1ccc(Cc2ccncc2)cc1)C1CCC(N2C(=O)C3CCCCC3C2=O)CC1 (stereo unspecified) | 0 | -9 | -5 | -1 | -1
C=CCOc1ccccc1CNCCCN1CCOCC1 | -12 | 37* | -5 | -1 | 0
CCn1nnc(NC(=O)c2ccco2)n1 | 4 | 13 | 69* | -2 | 0
Cc1ccccc1NC(=S)NC1CC2CCC(C1)N2Cc1ccco1 (stereo unspecified) | -21 | -18 | 39* | -2 | 0
CC(C)C1Oc2ccccc2N(CC(=O)N2CCOCC2)C1=O (stereo unspecified) | 3 | -1 | 38* | -2 | 0
CCOC(=O)c1sc(N/N=C/c2cc(Br)c(O)c(OC)c2)nc1C | 51* | 13 | -12 | 41* | -1
Nc1c(C(=O)c2cccs2)oc2ccccc12 | -6 | -6 | -10 | -2 | 0
COc1ccc(C(=O)Nc2cc3c(oc2=O)CCCC3=O)cc1 | -1 | 44* | 10 | -6 | 2
COCCCNC(=O)Cn1cnc2sc(C)c(S(=O)(=O)N3CC(C)CC(C)C3)c2c1=O (stereo unspecified) | -10 | 12 | -5 | -8 | 1
CC(=O)Nc1ccc(NC(=O)CSc2ncnn2-c2ccccc2)cc1 | 5 | 31* | 15 | -2 | 0
SMILES | D2 PAM-1 | D2 PAM-2 | D2 antagonist | D2 ag-1 | D2 ag-2
O=C(c1ccccc1)N1CCC(CC2CC(c3cccc(Br)c3)=NO2)(C(=O)NCC2CCCCC2)CC1 (stereo unspecified) | -13 | 9 | 31* | 0 | 1
CC(C)COc1nc2c(c(=O)n(C)c(=O)n2C)n1C | 1 | 9 | -18 | -5 | -1
CN1CCN(c2nc(-c3ccccc3Cl)nc3ccccc23)CC1 | -23 | -15 | -15 | -9 | -1
CC1CCN(C(=S)NC(=O)c2ccco2)CC1 | -6 | 16 | -9 | -1 | -1
Cc1ccc(S(=O)(=O)NC(=NC(Cc2ccccc2)C(=O)O)c2ccccc2)cc1 (stereo unspecified) | -6 | . | . | -3 | .
COc1ccccc1N1CCN(CC(=O)Nc2cc(F)ccc2C)CC1 | -32 | -23 | 86* | -1 | 0
CC(=O)Oc1ccccc1Cn1c(C)c(C(=O)NCc2cccc(Cl)c2)sc1=O | 4 | . | . | 9 | .
COCCCNC(=O)c1ccc(Cn2c(=O)c3ccccc3n(CC(N)=O)c2=O)cc1 | . | 0 | . | . | 1
COCCn1c(SCC(=O)Nc2ccccc2OC)nc2ccccc21 | 0 | 11 | 35* | -5 | 1
